The nature of assay [1]: anti-His antibody binders, primary screen, artefact control for SMM control protein annotation, biochemical, small-molecule microarray, 635 nm fluorescence (AID 1128).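 Also: score merges feature fluorescence with signal-to-noise for each printed compound spot.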 Conditions: anti-His Alexa647 antibody binding, higher = more signal.
The subject of assay [2] is Human papillomavirus type 1a E7 protein (residues 1-88). In words: HPV1a E7 small-molecule binders, primary screen, biochemical, small-molecule microarray, residues 1-88, 635 nm (AID 1129). As to conditions: small-molecule microarray binding, fluorescence 635 nm; higher = more signal.
Assay [3] concerns the target Focal adhesion kinase 1 (Homo sapiens) (UniProt Q05397). The assay can be described thus: small-molecule microarray binders of FAK, primary screen, biochemical, 635/667 nm fluorescence, BSA, DTT (AID 1130).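 Also: composite of spot emission at 667 nm and signal to noise over triplicate slides.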 As to conditions: PTK2 binding, 635 nm fluorescence, higher = more signal.
Assay [4] has as its system Fibrinogen (Alexa647-labelled). The assay can be described thus: fibrinogen binders on compound microarrays, profiling panel, artefact control for SMM control-protein annotation, biochemical, small-molecule microarray, 635/667 nm fluorescence (AID 1131).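 Also: z-score merges 667 nm fluorescence with per-spot signal-to-noise over triplicate slides.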 Conditions: fibrinogen-A647 binding fluorescence, higher = more signal.
Assay [5] addresses Follistatin (Homo sapiens) (UniProt P19883). The assay can be described thus: follistatin binders on small-molecule microarrays, primary screen, biochemical, small-molecule microarray, 635/667 nm fluorescence (AID 1132). Conditions: FST binding, 635 nm fluorescence, higher = more signal.
Assay [6] concerns the target Fibroblast growth factor 2 (Homo sapiens) (UniProt P09038). The assay can be described thus: FGF2 binders on small-molecule microarrays, primary screen, biochemical, small-molecule microarray, 635/667 nm fluorescence (AID 1133). Conditions: small-molecule microarray binding, FGF2, fluorescence 635/667; higher = more signal.
Assay [7] can be described thus: mitochondrial membrane potential change in A549 cells, profiling panel, cell-based, JC-1 fluorescence, basal, 24 h, 100 nL (AID 1138).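 Also: A549 lung adenocarcinoma cells under basal conditions with no added stimulus; test concentration not given here.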 As to conditions: higher = more signal.
Another assay relates to Lefty1. The assay can be described thus: Lefty1 binders on small-molecule microarrays, primary screen, biochemical, small-molecule microarray, 635/667 nm fluorescence (AID 1139). As to conditions: small-molecule microarray binding, fluorescence 635/667; higher = more signal.
Assay [8] relates to wheat germ agglutinin (Triticum aestivum), Alexa647-labelled. In words: wheat germ agglutinin binders on compound microarrays, profiling panel, artefact control for SMM control-protein annotation, biochemical, small-molecule microarray, 635/667 nm fluorescence (AID 1140).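 Also: score merges 667 nm feature emission with signal to noise over triplicate slides.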 As to conditions: WGA-A647 binding, 635 nm fluorescence, higher = more signal.
Assay [9] concerns the target Luciferin 4-monooxygenase (Photinus pyralis) (UniProt P08659). The assay can be described thus: firefly luciferase enzyme inhibitors, primary screen, biochemical, luminescence, purified enzyme, 2006 set (AID 1141).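 Also: cell-free assay with purified firefly luciferase at 100 ng per well in PBS; test concentration not given here.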 Conditions: SteadyGlo luminescence, 30 min, higher = more signal, called active from +8 up or from −8 down.
Assay [10] has as its system Wnt5a (protein binding on small-molecule microarray). The assay can be described thus: Wnt5a binders on small-molecule microarray, primary screen, biophysical, 635/667 nm fluorescence (AID 1142).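 Also: fluorescence read at 667 nm with signal to noise per printed feature.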 Conditions: 635 nm fluorescence, higher = more signal.
Assay [11] can be described thus: cell viability in Huh7 cells, primary screen, cytotoxicity control for HCV replication inhibitor project, CellTiter-Glo luminescence, basal, 48 h (AID 1143).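 Also: Huh7 hepatoma cells carrying a hepatitis C replication reporter with no stimulus; test concentration not given here.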 As to conditions: Huh7 HCV replicon, higher = more signal, called active from +8 up or from −8 down. In general terms: Cellular ATP, detected with luciferase, serves as a proxy for viable cell number.
Assay [12] can be described thus: P. aeruginosa biofilm formation inhibitors, primary screen, PAO1 strain, BacTiter-Glo luminescence, LB-PBS (AID 1144). Conditions: 12 h, higher = more signal.
The nature of assay [13]: CREB reporter modulators without forskolin, primary screen, cell-based, PC12, CRE-LacZ reporter, unstimulated (AID 1145). As to conditions: no forskolin, luminescence, 4.5 h, higher = more signal, called active from +8 up or from −8 down.
The nature of assay [14]: CREB reporter modulators under forskolin, primary screen, cell-based, PC12, CRE-LacZ reporter, forskolin-stimulated (AID 1146).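 Also: PC12 cells with 6xCRE LacZ reporter stimulated by forskolin 10 µM; beta-galactosidase reporter signal reflecting CREB driven transcription.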 As to conditions: luminescence, 4.5 h, higher = more signal, called active from +8 up or from −8 down.
Assay [15] addresses Streptavidin (Streptomyces avidinii) (UniProt P22629). The assay can be described thus: streptavidin binders on small-molecule microarray, primary screen, artefact control for SMM compound annotation, biophysical, 635/667 nm fluorescence (AID 1147).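 Also: signal reflects streptavidin binding to arrayed compounds as a control protein.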 Conditions: streptavidin binding, higher = more signal.
Assay [16] in a line: small-molecule binders of probe aInhba, primary screen, biochemical, small-molecule microarray, 635/667 nm fluorescence (AID 1148).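 Also: score merges 667nm spot fluorescence with signal-to-noise for antibody binding to printed compounds.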 As to conditions: higher = more signal.
In assay [17] the target is Torsin-1A (Homo sapiens) (UniProt O14656). The assay can be described thus: torsin A binders from cell lysate, primary screen, small-molecule microarray, wild-type, 635/667 nm (AID 1149). Conditions: COS7 hTOR1A-WT lysate, 635 nm fluorescence, higher = more signal.
Assay [18] has the same target. The assay can be described thus: small-molecule binders of mutant TOR1A in lysate, primary screen, cell lysate, small-molecule microarray, COS7 lysate, 635/667 nm fluorescence (AID 1150).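 Also: score pools 667 nm emission and signal to noise measuring lysate protein binding.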 Conditions: COS7 hTOR1A mutant lysate, 635 nm fluorescence, higher = more signal.
Assay [19] has as its system Sonic hedgehog protein (Shh). The assay can be described thus: small-molecule binders of Shh protein, primary screen, biochemical, small-molecule microarray, 635/667 nm fluorescence (AID 1151).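 Also: Shh protein binding to compounds spotted on small-molecule microarray slides; score combines spot fluorescence intensity with signal-to-noise across triplicate slides.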 As to conditions: small-molecule microarray binding, 635 nm fluorescence; higher = more signal.

Calls of active or inactive are those of the source. Unless noted, no rule for the calls is given here.

Chain of Focal adhesion kinase 1 (Homo sapiens) (Q05397 whole entry, looked up): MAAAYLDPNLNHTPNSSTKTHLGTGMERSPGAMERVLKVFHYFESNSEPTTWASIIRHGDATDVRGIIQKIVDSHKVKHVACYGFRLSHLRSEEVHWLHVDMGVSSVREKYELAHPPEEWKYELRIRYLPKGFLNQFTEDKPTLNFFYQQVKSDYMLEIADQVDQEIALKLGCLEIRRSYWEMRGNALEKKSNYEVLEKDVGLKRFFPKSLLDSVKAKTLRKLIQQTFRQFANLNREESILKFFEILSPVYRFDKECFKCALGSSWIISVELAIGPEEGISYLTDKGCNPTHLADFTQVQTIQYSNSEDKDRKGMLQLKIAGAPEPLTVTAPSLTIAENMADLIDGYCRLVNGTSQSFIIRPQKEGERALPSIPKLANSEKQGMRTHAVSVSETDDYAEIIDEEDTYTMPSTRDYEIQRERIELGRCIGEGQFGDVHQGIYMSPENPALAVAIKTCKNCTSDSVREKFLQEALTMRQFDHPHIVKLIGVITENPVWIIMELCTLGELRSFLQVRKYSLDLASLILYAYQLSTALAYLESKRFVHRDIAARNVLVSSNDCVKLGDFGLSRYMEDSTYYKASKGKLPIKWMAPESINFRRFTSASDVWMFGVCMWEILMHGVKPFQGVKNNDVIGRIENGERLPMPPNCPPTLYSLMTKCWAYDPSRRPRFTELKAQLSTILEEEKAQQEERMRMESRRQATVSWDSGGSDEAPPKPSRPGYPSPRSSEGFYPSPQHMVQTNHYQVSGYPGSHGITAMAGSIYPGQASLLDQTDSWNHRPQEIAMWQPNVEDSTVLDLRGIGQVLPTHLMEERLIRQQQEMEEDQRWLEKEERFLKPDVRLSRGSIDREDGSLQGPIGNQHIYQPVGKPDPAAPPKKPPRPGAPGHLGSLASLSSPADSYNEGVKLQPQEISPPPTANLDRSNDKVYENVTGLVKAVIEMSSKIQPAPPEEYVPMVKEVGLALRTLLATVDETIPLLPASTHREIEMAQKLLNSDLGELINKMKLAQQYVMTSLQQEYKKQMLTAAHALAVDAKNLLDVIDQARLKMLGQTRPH
Chain of Luciferin 4-monooxygenase (Photinus pyralis) (P08659 whole entry, looked up): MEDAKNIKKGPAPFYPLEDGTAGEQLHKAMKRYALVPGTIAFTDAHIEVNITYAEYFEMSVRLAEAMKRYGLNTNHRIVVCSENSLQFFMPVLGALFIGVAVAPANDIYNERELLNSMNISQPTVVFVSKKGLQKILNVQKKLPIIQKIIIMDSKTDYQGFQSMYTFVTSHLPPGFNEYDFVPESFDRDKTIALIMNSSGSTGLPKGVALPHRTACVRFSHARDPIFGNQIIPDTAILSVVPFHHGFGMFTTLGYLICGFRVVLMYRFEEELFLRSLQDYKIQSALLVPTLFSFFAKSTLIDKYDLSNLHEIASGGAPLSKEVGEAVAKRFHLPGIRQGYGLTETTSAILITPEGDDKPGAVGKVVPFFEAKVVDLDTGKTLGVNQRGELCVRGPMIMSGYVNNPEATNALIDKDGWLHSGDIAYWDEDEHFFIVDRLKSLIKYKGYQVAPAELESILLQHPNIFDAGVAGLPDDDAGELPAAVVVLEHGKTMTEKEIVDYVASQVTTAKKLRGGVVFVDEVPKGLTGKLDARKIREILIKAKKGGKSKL
Chain of Streptavidin (Streptomyces avidinii) (P22629 whole entry, looked up): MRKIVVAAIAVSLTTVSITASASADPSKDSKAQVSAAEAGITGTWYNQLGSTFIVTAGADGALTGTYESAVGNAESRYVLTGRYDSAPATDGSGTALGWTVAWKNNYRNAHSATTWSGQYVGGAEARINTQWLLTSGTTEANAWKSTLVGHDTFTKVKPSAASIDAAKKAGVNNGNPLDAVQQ
Chain of Fibroblast growth factor 2 (Homo sapiens) (P09038 whole entry, looked up): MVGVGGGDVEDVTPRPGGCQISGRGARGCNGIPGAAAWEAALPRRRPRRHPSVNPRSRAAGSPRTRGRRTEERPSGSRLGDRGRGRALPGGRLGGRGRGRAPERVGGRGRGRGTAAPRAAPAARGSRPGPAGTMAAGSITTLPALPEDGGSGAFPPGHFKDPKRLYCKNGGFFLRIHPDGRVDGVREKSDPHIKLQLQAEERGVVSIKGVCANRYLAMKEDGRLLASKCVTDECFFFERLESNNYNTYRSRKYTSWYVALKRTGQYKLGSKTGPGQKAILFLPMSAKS
Chain of Torsin-1A (Homo sapiens) (O14656 whole entry, looked up): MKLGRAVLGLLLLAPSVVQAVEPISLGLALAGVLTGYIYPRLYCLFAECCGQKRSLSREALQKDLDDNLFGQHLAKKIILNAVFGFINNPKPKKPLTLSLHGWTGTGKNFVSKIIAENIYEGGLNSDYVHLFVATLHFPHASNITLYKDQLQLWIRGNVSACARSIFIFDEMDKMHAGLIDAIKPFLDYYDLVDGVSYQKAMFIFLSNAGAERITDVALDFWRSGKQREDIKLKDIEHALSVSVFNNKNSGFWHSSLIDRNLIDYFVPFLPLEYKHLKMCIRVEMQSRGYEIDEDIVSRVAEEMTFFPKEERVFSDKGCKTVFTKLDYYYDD
Chain of Follistatin (Homo sapiens) (P19883 whole entry, looked up): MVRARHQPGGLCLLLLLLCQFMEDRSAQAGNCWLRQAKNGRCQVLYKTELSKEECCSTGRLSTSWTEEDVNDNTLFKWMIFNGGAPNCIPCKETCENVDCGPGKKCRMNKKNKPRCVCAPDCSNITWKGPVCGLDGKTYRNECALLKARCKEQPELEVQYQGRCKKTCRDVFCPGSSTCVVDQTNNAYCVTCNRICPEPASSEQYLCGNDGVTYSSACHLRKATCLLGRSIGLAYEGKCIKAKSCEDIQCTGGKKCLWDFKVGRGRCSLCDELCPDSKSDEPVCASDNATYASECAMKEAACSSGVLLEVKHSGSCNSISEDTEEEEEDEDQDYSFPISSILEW

In the case of `COC(=O)c1c2oc(c1C(=O)OC)C(=O)N[C@H](Cc1ccccc1)Cn1nncc1C1(CCCCC1)NC(=O)N[C@H](CO)CC2`, the composite z-score in [1] is 0.265; in assay [2], 0.275; in assay [3], 0.13; in assay [4] it was -0.0472; in assay [5], 0.373; in [6] it was 0.1. Besides, the composite z-score is 0.553 with Lefty1; -0.0322 in assay [8]; 0.159 in assay [10]; 0.412 in assay [15]; 0.0154 in assay [16]; -0.0688 with Torsin-1A (Homo sapiens) [17]. In addition, the composite z-score is -0.0459 with Torsin-1A (Homo sapiens) [18] and 0.798 in [19]. In addition, the z-score in assay [7] was 3.5; in [9], -0.676 (inactive); in [11] it was -0.11 (inactive); in assay [12], -0.318 (inactive); in assay [13], 1.75 (inactive); in assay [14], 0.154 (inactive).
Consider `CC(=O)n1cc(C(O)C2C=CC3C(=O)N(c4ccccc4)C(=O)C3N2Nc2ccc(C#N)cc2)c2ccccc21` (stereo not given), for which the composite z-score in [1] is 1.56; in assay [2], 1.26; in [3], 0.519; in assay [4], 0.893; in assay [5] it was 0.12; in assay [6] it was -0.856. In addition, the composite z-score with Lefty1 is -0.233; in assay [8], 1.38; in assay [10], 0.523; in assay [15], 0.846; in assay [16] it was 0.11; with Torsin-1A (Homo sapiens) [17] it was -0.467. Also, the composite z-score is 0.522 with Torsin-1A (Homo sapiens) [18] and -0.38 in assay [19]. Besides, the z-score was 0.0139 in [7]; -0.985 (inactive) in assay [9]; 0.853 (inactive) in [11]; -0.935 (inactive) in [12]; -0.512 (inactive) in [13]; 0.1 (inactive) in assay [14].
`C=CC[C@]1(C(=O)NCCN2CCOCC2)N=C(c2ccc(OCCCO)cc2)O[C@H]1c1ccccc1N=[N+]=[N-]`: the composite z-score was 1.5 in assay [1]; 1.16 in [2]; 0.0147 in assay [3]; 0.772 in assay [4]; 1.32 in assay [5]; 0.931 in assay [6]. In addition, the composite z-score in the assay with Lefty1 is -0.367; in assay [8] it was 0.455; in assay [10] it was 0.038; in assay [15], 1.23; in assay [16] it was 0.126; in the assay with Torsin-1A (Homo sapiens) [17], 0.17. Also, the figures for the composite z-score (with Torsin-1A (Homo sapiens) [18]; in assay [19]) were -0.0097 and 0.255, respectively. Also, the z-score in assay [7] was 0.98; in assay [9], -8.62 (active); in [11], -1.76 (inactive); in assay [12], 0.672 (inactive); in assay [13] it was 2.66 (inactive); in assay [14] it was -1.37 (inactive).
As for `COCCOC(=O)N1C(=O)[C@@]2(c3ccccc31)[C@H](C(=O)N1CCCCCCC1)[C@H]1C(=O)O[C@H](c3ccccc3)[C@H](c3ccccc3)N1[C@@H]2c1ccccc1OCCO`, the composite z-score was determined as 2.04 in assay [1]; 1.27 in [2]; 1.26 in assay [3]; 0.802 in assay [4]; 1.47 in assay [5]; 0.662 in assay [6]. Moreover, the composite z-score in the assay on Lefty1 was determined as 1.47; in assay [8], 1.53; in assay [10], 1.09; in [15] it was 2.79; in [16] it was 1.76; with Torsin-1A (Homo sapiens) [17], 1.27. The composite z-score is 1.76 in the assay with Torsin-1A (Homo sapiens) [18] and 1.3 in [19]. Moreover, the z-score is -0.647 in assay [7]; 0.131 (inactive) in [9]; -2.56 (inactive) in assay [11]; -0.699 (inactive) in assay [12]; 0.0384 (inactive) in [13]; 0.207 (inactive) in assay [14].
For `CCN(CC)c1ccc(N2CC=CC34O[C@@H]5C=CCCOC(=O)C5[C@H]3C(=O)N(CCCO)[C@@H]4C2=O)cc1` (stereo not given in full), the composite z-score was -1.26 in [1]; -1.14 in assay [2]; 0.585 in assay [3]; -1.33 in assay [4]; -0.0464 in assay [5]; -0.175 in assay [6]. Further, the composite z-score in the assay with Lefty1 is 0.108; in assay [8] it was -1.19; in assay [10], -0.0601; in assay [15], -0.619; in assay [16], 0.0051; in the assay with Torsin-1A (Homo sapiens) [17], -0.143. Also, the composite z-score was -0.419 with Torsin-1A (Homo sapiens) [18] and 0.327 in [19]. In addition, the z-score in assay [7] is 0.185; in assay [9], -0.546 (inactive); in [11], -2.8 (inactive); in [12], -0.657 (inactive); in [13] it was 0.0605 (inactive); in [14], -1.14 (inactive).

Values taken from PubChem BioAssay.
